In PubChem BioAssay (Tox21):
Results filed as inconclusive are left out. Where a call stands in place of a potency, no number is given. The source made the active and inactive calls. Unless noted, calls follow the shape of the full dose curve.

Assay: qHTS assay for small molecule agonists of the p53 signaling pathway (AID 651631); also: nearly all actives have a fitted effect of over 15% in size
Details: HCT-116 p53RE-bla reporter, beta-lactamase FRET ratio, 16 h; series mostly up to 73.3 µM
Outline: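 Stably transfected HCT-116 cells (beta-lactamase behind p53 response elements) get compounds after a 5 h settling period; 16 h later at 37 °C, FRET substrate is loaded and fluorescence read after 2 h.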
With `CC(=O)CCc1ccc(O)cc1` the Potency was “inactive”. For `c1ccc(SCCSc2ccccc2)cc1`, the Potency was “inactive”. With `CC(C)[N+](C)(C)CC(O)COc1cccc2ccccc12` (stereo not given) the Potency was “inactive”. In the case of `C=C(C)[C@H]1CC=C(C)CC1`, the Potency is reported as “inactive”. In the case of `CSc1nc(NC2CC2)nc(NC(C)(C)C)n1`, the Potency is reported as “inactive”. For `COC[C@H](c1ccc(C(F)(F)F)cc1)N1CCN(C2(C)CCN(C(=O)c3c(C)ncnc3C)CC2)C[C@H]1C`, the Potency was “inactive”. With `OCCN1C[C@H](O)[C@@H](O)[C@H](O)[C@H]1CO` the Potency was “inactive”. With `[O-][N+](=Nc1ccccc1)c1ccccc1` the Potency was “inactive”. In the case of `OCC(O)[C@@H](O)[C@H](O)[C@H](O)CO[C@H]1O[C@H](CO)[C@@H](O)[C@H](O)[C@H]1O` (stereo not given in full), the Potency is reported as “inactive”. With `CC(C)c1cccc(O)c1` the Potency was “inactive”. In the case of `CO`, the Potency is reported as “inactive”. For `COc1cccc(Br)c1`, the Potency was “inactive”. In the case of `CCc1cc(S(=O)(=O)O)c2cc(C(C)C)cccc1-2`, the Potency is reported as “inactive”. For `O=C(O)C(O)[C@H](O)[C@@H](O)[C@H](O)[C@H](O)CO` (stereo not given in full), the Potency was “inactive”. For `CCCCCCCCC=O`, the Potency was “inactive”. For `C=C(C)C(=O)NCCCN(C)C`, the Potency was “inactive”. For `CC(C)(O)C(=O)c1ccc(OCCO)cc1`, the Potency was “inactive”. For `N#CCN(CC#N)CCN(CC#N)CC#N`, the Potency was “inactive”. With `CC/C=C\CCCCO` the Potency was “inactive”. For `COc1cccc(OC)c1`, the Potency was “inactive”. In the case of `CCCCCCOC(=O)c1ccccc1O`, the Potency is reported as “inactive”. In the case of `O=[N+]([O-])c1ccc(CCO)cc1`, the Potency is reported as “inactive”. With `COc1cc(O)cc(O)c1` the Potency was “inactive”. In the case of `O=C(O)CCNC(=O)c1ccc(N=Nc2ccc(O)c(C(=O)O)c2)cc1`, the Potency is reported as “inactive”. For `CO[Si](OC)(OC)OC`, the Potency was “inactive”. With `NS(=O)(=O)c1cc2c(cc1Cl)NC(CSCc1ccccc1)=NS2(=O)=O` the Potency was “inactive”. For `Cc1ccccc1C(=O)O`, the Potency was “inactive”. In the case of `CCCCCCCCCCCCCCCCCCOCC(O)CO` (stereo not given), the Potency is reported as “inactive”. With `Cn1ccc2cc3c(cc21)CCN3C(=O)Nc1cccnc1` the Potency was “inactive”.

Assay: qHTS assay for small molecules that induce genotoxicity in human embryonic kidney cells expressing luciferase-tagged ATAD5 (AID 651632; active = well fitted activation curve with a large enough effect in the repeat runs; also: nearly all actives have a fitted effect of over 15% in size; also: potency is read from the fitted curve at half-maximal effect)
Details: HEK293T ATAD5-luciferase induction, 16 h; series mostly up to 83.3 µM
Outline: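 HEK293T cells carrying luciferase-tagged ATAD5 were given compound or DMSO vehicle and incubated 16 hr at 37C, 5% CO2. Luciferase activity was read after 30 min at room temperature with Amplite; a rise signals genotoxic stress.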
For `CC(=O)CCc1ccc(O)cc1`, the Potency was “inactive”. In the case of `NC(=O)c1ncn([C@@H]2O[C@H](CO)[C@@H](O)[C@H]2O)c1N`, the Potency is reported as “inactive”. For `CC(C)[N+](C)(C)CC(O)COc1cccc2ccccc12` (stereo not given), the Potency was “inactive”. With `C=C(C)[C@H]1CC=C(C)CC1` the Potency was “inactive”. In the case of `CSc1nc(NC2CC2)nc(NC(C)(C)C)n1`, the Potency is reported as “inactive”. In the case of `CC(O)CN(CCCN(C)C)CCCN(C)C` (stereo not given), the Potency is reported as “inactive”. For `COC[C@H](c1ccc(C(F)(F)F)cc1)N1CCN(C2(C)CCN(C(=O)c3c(C)ncnc3C)CC2)C[C@H]1C`, the Potency was “inactive”. In the case of `OCCN1C[C@H](O)[C@@H](O)[C@H](O)[C@H]1CO`, the Potency is reported as “inactive”. With `[O-][N+](=Nc1ccccc1)c1ccccc1` the Potency was “inactive”. For `O=[N+]([O-])c1ccc(Oc2ccc([N+](=O)[O-])cc2)cc1`, the Potency was “inactive”. For `OCC(O)[C@@H](O)[C@H](O)[C@H](O)CO[C@H]1O[C@H](CO)[C@@H](O)[C@H](O)[C@H]1O` (stereo not given in full), the Potency was “inactive”. With `CC(C)c1cccc(O)c1` the Potency was “inactive”. For `COc1cccc(Br)c1`, the Potency was “inactive”. In the case of `CCc1cc(S(=O)(=O)O)c2cc(C(C)C)cccc1-2`, the Potency is reported as “inactive”. In the case of `O=C(O)C(O)[C@H](O)[C@@H](O)[C@H](O)[C@H](O)CO` (stereo not given in full), the Potency is reported as “inactive”. In the case of `CCCCCCCCC=O`, the Potency is reported as “inactive”. For `C=C(C)C(=O)NCCCN(C)C`, the Potency was “inactive”. For `CC(C)(O)C(=O)c1ccc(OCCO)cc1`, the Potency was “inactive”. For `N#CCN(CC#N)CCN(CC#N)CC#N`, the Potency was “inactive”. For `CC/C=C\CCCCO`, the Potency was “inactive”. With `COc1cccc(OC)c1` the Potency was “inactive”. With `CCCCCCOC(=O)c1ccccc1O` the Potency was “inactive”. With `CC(C)N1C(=O)c2ccccc2C1=O` the Potency was “inactive”. In the case of `O=[N+]([O-])c1ccc(CCO)cc1`, the Potency is reported as “inactive”. With `COc1cc(O)cc(O)c1` the Potency was “inactive”. In the case of `O=C(O)CCNC(=O)c1ccc(N=Nc2ccc(O)c(C(=O)O)c2)cc1`, the Potency is reported as “inactive”. For `CC(C)c1cccc(C(C)C)c1N`, the Potency was “inactive”. With `CO[Si](OC)(OC)OC` the Potency was “inactive”. With `NS(=O)(=O)c1cc2c(cc1Cl)NC(CSCc1ccccc1)=NS2(=O)=O` the Potency was “inactive”. In the case of `CCCCOCC(C)OCC(C)O` (stereo not given), the Potency is reported as “inactive”. With `CCCCCCCCCCCCCCCCCCOCC(O)CO` (stereo not given) the Potency was “inactive”. With `C=CCOc1nc(OCC=C)nc(OCC=C)n1` the Potency was “inactive”. In the case of `Cn1ccc2cc3c(cc21)CCN3C(=O)Nc1cccnc1`, the Potency is reported as 11.9 µM (active).

Assay: qHTS assay for small molecule agonists of the p53 signaling pathway - cell viability (AID 651633); also: nearly all actives have a fitted effect of over 30% in size
Details: p53RE-bla HCT-116 viability, ATP luminescence, 16 h; series mostly up to 83.3 µM
Outline: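 p53RE-bla cells, seeded at 4,000 per well and rested 5 h at 37 C/5% CO2, received compounds in DMSO for 16 h at 37 C. CellTiter-Glo was then added, and luminescence was read after 30 min at room temperature to gauge cytotoxicity.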
For `CC(=O)CCc1ccc(O)cc1`, the Potency was “inactive”. With `NC(=O)c1ncn([C@@H]2O[C@H](CO)[C@@H](O)[C@H]2O)c1N` the Potency was “inactive”. In the case of `c1ccc(SCCSc2ccccc2)cc1`, the Potency is reported as “inactive”. For `C=C(C)[C@H]1CC=C(C)CC1`, the Potency was “inactive”. For `CC(O)CN(CCCN(C)C)CCCN(C)C` (stereo not given), the Potency was “inactive”. For `O=[N+]([O-])c1ccc(Oc2ccc([N+](=O)[O-])cc2)cc1`, the Potency was “inactive”. For `OCC(O)[C@@H](O)[C@H](O)[C@H](O)CO[C@H]1O[C@H](CO)[C@@H](O)[C@H](O)[C@H]1O` (stereo not given in full), the Potency was “inactive”. With `CO` the Potency was “inactive”. With `CCc1cc(S(=O)(=O)O)c2cc(C(C)C)cccc1-2` the Potency was “inactive”. For `O=C(O)C(O)[C@H](O)[C@@H](O)[C@H](O)[C@H](O)CO` (stereo not given in full), the Potency was “inactive”. In the case of `COc1cccc(OC)c1`, the Potency is reported as “inactive”. With `CC(C)N1C(=O)c2ccccc2C1=O` the Potency was “inactive”. For `O=C(O)CCNC(=O)c1ccc(N=Nc2ccc(O)c(C(=O)O)c2)cc1`, the Potency was “inactive”. In the case of `CC(C)c1cccc(C(C)C)c1N`, the Potency is reported as “inactive”. In the case of `NS(=O)(=O)c1cc2c(cc1Cl)NC(CSCc1ccccc1)=NS2(=O)=O`, the Potency is reported as “inactive”. With `CCCCOCC(C)OCC(C)O` (stereo not given) the Potency was “inactive”. For `Cc1ccccc1C(=O)O`, the Potency was “inactive”. In the case of `C=CCOc1nc(OCC=C)nc(OCC=C)n1`, the Potency is reported as “inactive”.
